Assay results taken from PubChem BioAssay (NCATS).
Inconclusive results are not listed. Entries that show only a call come without a potency. Values without a mark were called inactive. The source made the active and inactive calls. Calls follow the shape of the dose curve; as a rule, active = well fitted curve in the direction sought with a large enough effect; inconclusive = small, poorly fitted or top-dose-only effect, or another doubt; inactive = no such curve, though single readings can be large; an effect the other way counts as inactive or inconclusive.

Legend:
[1] = P-glycoprotein substrates identified in KB-8-5-11 adenocarcinoma cell line, qHTS therapeutic library screen (AID 1346987); also: nearly all actives have a fitted effect of over 65% in size
Procedure, shortened: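 Steps: plate 500 KB-8-5-11 cells/well in DMEM + 10% FCS (colchicine removed); pin compounds in dose-response; incubate 72 h, 37 degree C, 5% CO2; add CellTiter-Glo, 5 min; read luminescence.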

[2] = system: Zika virus NS2B-NS3 protease (unlinked complex); assay: Primary screen GU Rhodamine qHTS for Zika virus inhibitors: Unlinked NS2B-NS3 protease assay (AID 1347159); also: nearly all actives have a fitted effect of over 60% in size; also: potency is read from the fitted curve at half-maximal effect
Procedure, shortened: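 Noncovalent NS2B hydrophilic domain/NS3 protease complex (25 nM final) in 10 mM Tris-HCl pH 8.0, 0.01% Tween 20, preincubated 15 min with compounds (up to 114 microM), then 1.5 microM Rhodamine110 substrate. Fluorescence change over 15 min fitted to 4-parameter Hill.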

[3] = system: Zika virus NS2B-NS3 protease (linked construct); assay: Primary screen NINDS Rhodamine qHTS for Zika virus inhibitors (AID 1347160); also: nearly all actives have a fitted effect of over 55% in size; also: potency is read from the fitted curve at half-maximal effect
Procedure, shortened: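 Purified NS2B-NS3 protease with the NS2B hydrophilic domain joined by a flexible linker (25 nM) in 10 mM Tris-HCl pH 8.0, 0.01% Tween 20, preincubated 15 min at RT with compound; Rhodamine110 peptide substrate 1.5 µM; fluorescence change over 15 min; 4-parameter Hill fit.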

| SMILES | Potency [1] | Potency [2] | Potency [3] | outcome [1] | activity change, negative = inhibition [2] | outcome [3] |
| --- | --- | --- | --- | --- | --- | --- |
| COc1ccc(/C=C/C(=O)O[C@@H]2[C@@H](OC(C)=O)[C@@H](OC(C)=O)[C@H](O[C@H]3[C@@H]4C=CO[C@@H](O[C@@H]5O[C@H](CO)[C@@H](O)[C@H](O)[C@H]5O)[C@@H]4[C@@]4(CO)O[C@@H]34)O[C@H]2C)cc1 | inactive | inactive | inactive | – | – | – |
| C/C=C(\C)C(=O)OC1C2(O)CC3=C4CC(=O)OC(c5ccoc5)C4(C)CCC3C(C)(C2=O)C(C(OC(C)=O)C(=O)OC)C1(C)C (configuration not stated) | inactive | inactive | inactive | – | – | – |
| C=C1CC[C@@H]2C(C)(C)CCC[C@@]2(C)[C@@H]1CC/C(=C/C(=O)OC)COC(C)=O | inactive | inactive | inactive | – | – | – |
| C/C(=C\CCC(C)C1CC(O)C2(C)C3CCC4C(C)(C)C(OC5OCC(O)C(O)C5O)CCC45CC35CC(O)C12C)C(=O)O (configuration not stated) | inactive | inactive | inactive | – | – | – |
| COC(=O)C1=CO[C@@H](O[C@@H]2O[C@H](CO)[C@@H](O)[C@H](O)[C@H]2O)[C@@H]2[C@@H](C(=O)O)CC[C@H]12 | inactive | inactive | inactive | – | – | – |
| CCOC(=O)c1ccc(NC2CCCCC2)c(N)c1 | inactive | inactive | inactive | – | – | – |
| CC(=O)OC(C)C(C)(O)C(=O)O[C@@H]1CC[C@]2(C)CC(=O)C(=C(C)C)C[C@H]2[C@]1(C)OC(C)=O (some centres not stated) | inactive | inactive | inactive | – | – | – |
| CCCCC(=O)N1c2ccccc2NC2=C(C(=O)CCC2)C1c1ccccc1Cl (configuration not stated) | inactive | inactive | inactive | – | – | – |
| O=C(O)c1ccnc(-c2cc(C(=O)NCCc3ccccc3)ccn2)c1 | inactive | inactive | inactive | – | – | – |
| CC1(C)CC(NC(=O)C(=O)Nc2ccc(Cl)cc2)CC(C)(C)N1 | inactive | inactive | inactive | – | – | – |
| O=C(O)c1ccncc1Nc1nn(CCN2CCC(F)(F)CC2)c2ccc(F)cc12 | inactive | inactive | inactive | – | – | – |
| N[C@@H](CC(=O)Nc1ccc(Oc2cc(F)c(F)cc2Br)cc1)C(=O)O | inactive | 70.8 µM (active) | inactive | – | – | – |
| CC1(C)CC[C@]2(C(=O)O[C@@H]3O[C@H](CO[C@@H]4O[C@H](CO)[C@@H](O)[C@H](O)[C@H]4O)[C@@H](O)[C@H](O[C@@H]4O[C@H](CO)[C@@H](O)[C@H](O)[C@H]4O)[C@H]3O)[C@H](O)C[C@]3(C)C(=CCC4[C@@]5(C)CC[C@H](O[C@@H]6OC[C@@H](O)[C@H](O)[C@H]6O)[C@@](C)(C(=O)O)C5CC[C@]43C)[C@@H]2C1 (some centres not stated) | – | inactive | inactive | inactive [at 9.29 µM] | – | – |
| CC(=O)O[C@@H]1[C@H](O[C@@H]2OC[C@](O)(CO)[C@H]2O)[C@@H](O[C@@H]2O[C@@H](C)[C@H](O)[C@@H](O[C@@H]3O[C@H](CO)[C@@H](O)[C@H](O)[C@H]3O)[C@H]2O)[C@H](OC(=O)[C@]23CCC(C)(C)C[C@H]2C2=CCC4[C@@]5(C)C[C@H](O)[C@H](O[C@@H]6O[C@H](C(=O)O)[C@@H](O)[C@H](O)[C@H]6O)[C@@](C)(C(=O)O)C5CC[C@@]4(C)[C@]2(C)CC3)O[C@@H]1C (some centres not stated) | – | – | inactive | inactive [at 9.29 µM] | 2.67% [at 19.1 µM] | – |
| CC(C)=CCC[C@](C)(O[C@@H]1O[C@H](CO[C@@H]2O[C@@H](CO)[C@H](O)[C@H]2O[C@@H]2OC[C@@H](O)[C@H](O)[C@H]2O)[C@@H](O)[C@H](O)[C@H]1O)[C@H]1CC[C@]2(C)[C@@H]1[C@H](O)CC1[C@@]3(C)CC[C@H](O[C@@H]4O[C@H](CO)[C@@H](O)[C@H](O)[C@H]4O[C@@H]4O[C@H](CO)[C@@H](O)[C@H](O)[C@H]4O)C(C)(C)C3CC[C@]12C (some centres not stated) | – | – | – | inactive [at 9.29 µM] | 0.816% [at 19.1 µM] | inactive [at 10.7 µM] |
| C/C=C/C1OC2=C(C(=O)OC2(C)O)C(O)C1O (configuration not stated) | inactive | inactive | inactive | – | – | – |
| COc1cc(C(CO)CO[C@@H]2O[C@H](CO)[C@@H](O)[C@H](O)[C@H]2O)ccc1O (some centres not stated) | inactive | inactive | inactive | – | – | – |
| CC(=O)OCC1OC(O[C@H]2CC[C@]34C[C@]35CC(O)[C@]3(C)[C@@H]([C@H](C)CC/C=C(\C)C(=O)O)C(O)C[C@@]3(C)C5CC[C@H]4C2(C)C)C(O)C(O)C1OC1OCC(O)C(O)C1O (some centres not stated) | – | inactive | inactive | inactive [at 9.29 µM] | – | – |
| CCOC(=O)C(CCc1ccccc1)NC1CCCN2CCCC(C(=O)O)N2C1=O (configuration not stated) | inactive | inactive | inactive | – | – | – |
| CC(=O)OC[C@]12[C@@H](OC(=O)c3ccoc3)C[C@@H]3[C@@H](OC(C)=O)[C@]1(OC3(C)C)[C@@](C)(O)C[C@H](OC(=O)c1ccoc1)[C@@H]2OC(=O)c1ccoc1 | inactive | inactive | inactive | – | – | – |
| CC(C)[C@@](O)(c1ccc2cc(OC(F)F)c(OC(F)F)cc2c1)c1cn[nH]n1 | inactive | inactive | inactive | – | – | – |
| COc1cc(O)c2c(c1Cl)CC(C)OC2=O (configuration not stated) | inactive | inactive | inactive | – | – | – |
| CC1=CCC[C@@H]2[C@@](C)(CCc3ccoc3)[C@H](C(=O)O)CC[C@@]12C | inactive | 31.6 µM (active) | inactive | – | – | – |
| C=CC(C)(CC/C=C(\C)C(=O)OC[C@H]1O[C@@H](OC(C)(C=C)CC/C=C(\C)C(=O)O[C@H]2[C@H](O)[C@@H](O)[C@H](OC(C)(C=C)CC/C=C(\C)C(=O)O)O[C@@H]2CO)[C@H](O)[C@@H](O)[C@@H]1O)O[C@@H]1O[C@H](CO)[C@@H](O)[C@H](O)[C@H]1O (some centres not stated) | – | inactive | inactive | inactive [at 9.29 µM] | – | – |
| C[C@@H]1CCC2C(C)(C)[C@H](O)[C@H](O)C[C@]2(C)[C@@]12Cc1c(O)cc3c(c1O2)CN(CCCC(=O)O)C3=O (some centres not stated) | inactive | inactive | inactive | – | – | – |

| SMILES | Potency [1] | Potency [2] | Potency [3] | outcome [1] | activity change, negative = inhibition [2] | outcome [3] |
| --- | --- | --- | --- | --- | --- | --- |
| C[C@@H]1O[C@@H](O[C@H]2[C@@H]3C=CO[C@@H](O[C@@H]4O[C@H](CO)[C@@H](O)[C@H](O)[C@H]4O)[C@@H]3[C@@]3(CO)O[C@@H]23)[C@H](O)[C@H](OC(=O)/C=C/c2ccc(O)cc2)[C@H]1OC(=O)/C=C/c1ccc(O)cc1 | inactive | inactive | inactive | – | – | – |
| CO[C@@H]1[C@]2(O)C(=O)N3/C=C\C(C)(C)c4[nH]c5ccccc5c4/C=C\3C(=O)N2[C@]23[C@H](CO)C(C)(C)N2c2ccccc2[C@]13O | inactive | inactive | inactive | – | – | – |
| COc1cc(C(CO)C(OC2OC(CO)C(O)C(O)C2O)c2ccc(O)c(OC)c2)ccc1O (configuration not stated) | inactive | inactive | inactive | – | – | – |
| O=C(OC[C@H]1O[C@H](O[C@]2(CO)O[C@H](CO)[C@@H](O)[C@@H]2O)[C@H](O)[C@@H](O)[C@@H]1O)c1ccc(O)cc1 | inactive | inactive | inactive | – | – | – |
| CC1(C)C(=O)N2c3ccccc3C(O)(CC(C(=O)O)n3cnc4ccccc4c3=O)C2N1O (configuration not stated) | inactive | inactive | inactive | – | – | – |
| O=C(O)c1cc(C(F)(F)F)ccc1N1CC[C@H](OCc2ccccn2)C1 | inactive | inactive | inactive | – | – | – |
| C=C(C(=O)O)[C@@H]1CC[C@@]2(C)CCC[C@@](C)(O)[C@@H]2C1 | inactive | inactive | inactive | – | – | – |
| CCCC(C(=O)O)c1c(C)nc2ccc(Cl)cc2c1-c1ccccc1 (configuration not stated) | inactive | 31.6 µM (active) | 14.1 µM (active) | – | – | – |
| N#Cc1cc(-c2n[nH]c(-c3ccncc3)n2)ccn1 | inactive | inactive | inactive | – | – | – |
| COc1ccc(NC(=O)c2ccc(-c3ccc(C(N)=O)cc3C)cc2)cc1N1CCN(C)CC1 | inactive | inactive | inactive | – | – | – |
| CC1(C)CC=C(C#Cc2ccccc2)c2cc(/C=C/c3ccc(C(=O)O)cc3)ccc21 | inactive | 6.31 µM (active) | 15.8 µM (active) | – | – | – |
| COC(=O)CCC1(C)C(C(C)(C)O)C(O)CC2(C)Oc3c(C)c4c(c(OC)c3CC21)C(=O)OC4 (configuration not stated) | inactive | inactive | inactive | – | – | – |
| C/C=C(\C)C(=O)OC[C@H]1O[C@@H](O[C@H]2[C@@H](O[C@H]3O[C@H](CO)[C@@H](O)[C@H](O)[C@H]3O[C@@H]3O[C@H](CO)[C@@H](O)[C@H](O)[C@H]3O)O[C@H](COC(=O)/C(C)=C/C)[C@@H](O)[C@@H]2O)[C@H](O)[C@@H](O)[C@@H]1O | – | inactive | inactive | inactive [at 9.29 µM] | – | – |
| COc1ccc(C2(O)c3ccccc3NC(=O)C2OC)cc1 (configuration not stated) | inactive | inactive | inactive | – | – | – |
| CC(NC(=O)c1ccccc1N)C(=O)O (configuration not stated) | inactive | inactive | inactive | – | – | – |
| Cc1c(C)c(NCC(=O)N(C)C2CCN(Cc3ccc(C(N)=O)cc3)CC2)c(C)c(C)c1N | inactive | inactive | inactive | – | – | – |
| CC(C)=C1CC2[C@](C)(CC[C@@H](OC(=O)C3(C)OC3C)[C@@]2(C)O)CC1=O (some centres not stated) | inactive | inactive | inactive | – | – | – |
| CC(C)=CCc1c(O)cc2oc3cc(C)cc(O)c3c2c1C | inactive | 20 µM (active) | inactive | – | – | – |
| COc1cc2c(cc1O)C(c1ccc(O)cc1)C(C)C(C)C2 (configuration not stated) | inactive | 39.8 µM (active) | inactive | – | – | – |
| Oc1ccc(CC2NCCc3cc(O)c(O)cc32)cc1 (configuration not stated) | inactive | inactive | inactive | – | – | – |
| CC(C)(O)/C=C/C(=O)[C@](C)(O)[C@H]1[C@H](O)C[C@@]2(C)[C@@H]3CC=C4[C@@H](C=C(O[C@@H]5O[C@H](CO)[C@@H](O)[C@H](O)[C@H]5O)C(=O)C4(C)C)[C@]3(C)C(=O)C[C@]12C | inactive | inactive | inactive | – | – | – |
| OC[C@@]1(O)CO[C@H](OC[C@H]2O[C@@H](OC(CCCCc3ccc(O)cc3)CCc3ccc(O)cc3)[C@H](O)[C@@H](O)[C@@H]2O)[C@@H]1O (some centres not stated) | inactive | inactive | inactive | – | – | – |
| Cc1nnc(-c2sc(NC(=O)[C@H](C(C)C)n3c(=O)[nH]c4ccccc4c3=O)nc2C)o1 | inactive | inactive | inactive | – | – | – |
| C=CC(C)(CC/C=C(\C)C(=O)OC)OC1OC(COC(=O)CC(C)(O)CC(=O)O)C(O)C(O)C1O (configuration not stated) | inactive | inactive | inactive | – | – | – |
